Reference: PubChem BioAssay (NCI)
Compounds without any hit were thinned out: in the full panel of roughly 83,000, 20% have a hit.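 96-well plates, one dose, 48 hours. Percent growth reported; active if below 10.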 Calls of active or inactive are those of the source.

test system: UACC-62 melanoma; experiment: NCI-60 one-dose screen, 48 h (100 = growth as untreated, 0 = no growth, -100 = all killed); settings: 10 µM unless noted

Structure (SMILES)	growth
CS(=O)(=O)Nc1cccc(C(=O)NCc2ccc(N3CCOCC3)cc2)c1	113% (inactive)
COc1ccc(S(=O)(=O)ON=C2C=C(C)C(=O)C(C)=C2)cc1	91.2% (inactive)
CCOC(=O)c1c(Cl)c2c(n1Cc1cc(OC)cc(OC)c1)-c1oncc1CCC2	28.5% (inactive)
NC(=S)N/N=C1\c2ccccc2-c2c(F)c(F)c(F)c(F)c21	93.4% (inactive)
N#Cc1c(O)c2c(c(O)c1C#N)C(=O)c1ccccc1C2=O	-17.3% (active)
COc1cc(/C=C/C(=O)CC(=O)/C=C/c2cc(Br)c(OC)c(OC)c2)cc(Br)c1OC	101% (inactive)
CCN1CCN(c2ccc(Nc3ncc4ccc5ncn(C(C)C)c5c4n3)nc2)CC1	-17% (active)
Nc1nc2c(s1)CCc1c-2c(Br)n(Cc2ccccc2)c1Br	78.3% (inactive)
O=c1onc(-c2ccccc2)c2ccccc12	103% (inactive)
CCCCCn1c(=N)n(CC(O)COc2cccc(C)c2)c2ccccc21 (centres undefined)	25.7% (inactive)
COc1ccc(-c2nn(-c3ccc(NC(=O)c4ccc(Cl)c(Cl)c4)cc3)cc2-c2ccncc2)cc1Cl	24.5% (inactive)
CCC(C)Oc1cc(/C=N/NC(=O)c2cnn3c2NC(c2ccccc2)C3)ccc1OC (centres undefined)	36% (inactive)
COc1cccc(OC)c1OC(=O)c1ccccc1	97.1% (inactive)
C=C[C@H]1C[C@@H]2C[C@@H]3[C@H]4C/C=C\C(=O)NCCCC5NC(=O)C(=C(O)/C=C/[C@@H]4CC(=O)[C@H]3[C@@H]2[C@H]1C)C5=O (some centres undefined)	-75.8% (active)
